# Measurements: the supplement of paper PMC10981050
# Counter-ions that a name gives are not always drawn.
# Test system: MARIMO
# Assay: cell viability relative to vehicle control; higher = less cytotoxic
# Conditions: 10 µM; SRSF2 genotype: SRSF2 wt/wt
# Outline: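 Screening covered the Selleck bioactive, kinase and epigenetic probe libraries, less identity-inconsistent compounds, on CRISPR-edited mutant clones and isogenic wild-type clones of four leukaemia lines. Cells, at 2000 per well in 50 µL medium, received a single 10 µM acoustically dispensed dose. After 48 h the supernatant was removed and CellTiter-Glo luminescence was read. Viability was analysed in Genedata Screener as percent of the on-plate vehicle control.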
row,SMILES,cell viability [%]
1,CC1(C)CCC[C@](C)([C@H]2CC[C@]3(C)[C@@H]2[C@H](O)C[C@@H]2[C@@]4(C)CC[C@H](O)C(C)(C)[C@@H]4[C@@H](O)C[C@]23C)O1 [Panaxatriol],105
2,COc1cc2c(cc1OC)[C@@H]1Cc3ccc(OC)c(OC)c3CN1CC2 [Tetrahydropalmatine hydrochloride],93.7
3,CCCCCCCCOc1ccccc1C(=O)Nc1ccc(C(=O)OCC[N+](C)(CC)CC)cc1 [Otilonium Bromide],84.5
4,CC(CCc1ccccc1)NCC(=O)c1ccc(O)c(C(N)=O)c1 (stereo not given) [Labetalone hydrochloride],102
5,COC1(c2sc3c(N4CCOCC4)nc(-c4cnc(N)nc4)nc3c2C)COC1,38
6,CC(=O)N1CCN(c2ccc(OCC3COC(Cn4ccnc4)(c4ccc(Cl)cc4Cl)O3)cc2)CC1 (stereo not given) [Ketoconazole],26.1
7,CC(C)=CCOc1ccc(/C=C/C(=O)c2ccc(OCC=C(C)C)cc2OCC(=O)O)cc1 [Sofalcone],101
8,CC(C)=CCC[C@](C)(O[C@@H]1O[C@H](CO)[C@@H](O)[C@H](O)[C@H]1O)[C@H]1CC[C@]2(C)[C@@H]1[C@H](O)C[C@@H]1[C@@]3(C)CC[C@H](O)C(C)(C)[C@@H]3[C@@H](O[C@@H]3O[C@H](CO)[C@@H](O)[C@H](O)[C@H]3O[C@@H]3O[C@@H](C)[C@H](O)[C@@H](O)[C@H]3O)C[C@]12C [Ginsenoside Re],105
9,CC(=O)c1cc2c(o1)C(=O)c1ccccc1C2=O [Napabucasin],2.73
10,C/C=C(\C)C(=O)OC1c2c(ccc3ccc(=O)oc23)OC(C)(C)C1OC(=O)/C(C)=C/C (stereo not given) [Praeruptorin B],111
11,CN(C)CCCNC(=O)c1ccc(-c2cc(O)c3ncccc3c2)cc1,53
12,O=c1ncccn1[C@@H]1O[C@H](CO)[C@@H](O)[C@H]1O [Zebularine],91.4
13,C/C=C(/C)C(=O)OC(C)(C)[C@@H]1Cc2c(ccc3ccc(=O)oc23)O1 [Columbianadin],86.5
14,CCc1c(C(=O)NCCc2ccc(N3CCCCC3)cc2)[nH]c2ccc(Cl)cc12,108
15,COc1cccc(-c2cc(=O)c3ccccc3o2)c1N,61.9
16,CC/C=C(\C(=O)N[C@@H]1C(=O)N2C(C(=O)OCOC(=O)C(C)(C)C)=C(COC(N)=O)CS[C@H]12)c1csc(N)n1 [Cefcapene Pivoxil Hydrochloride],103
17,CO/N=C(\C(=O)N[C@@H]1C(=O)N2C(C(=O)OCOC(=O)C(C)(C)C)=C(/C=C\c3scnc3C)CS[C@H]12)c1csc(N)n1 [Cefditoren pivoxil],111
18,COc1cc2c(=O)c(-c3ccc(O)cc3)coc2cc1O [Glycitein],90.8
19,S=c1nc[nH]c2nc[nH]c12 [6-Mercaptopurine (6-MP) Monohydrate],96.8
20,COc1ccccc1C(=O)Nc1cc2c(cc1N1CCCC1)n(C)c(=O)n2C,95.3

row,SMILES,cell viability [%]
1,C[C@H]1[C@H](C)CC[C@]2(C(=O)O[C@@H]3O[C@H](CO[C@@H]4O[C@H](CO)[C@@H](O[C@@H]5O[C@H](C)[C@H](O)[C@@H](O)[C@H]5O)[C@H](O)[C@H]4O)[C@@H](O)[C@H](O)[C@H]3O)CC[C@]3(C)C(=CC[C@@H]4[C@@]5(C)C[C@@H](O)[C@H](O)[C@@](C)(CO)[C@@H]5CC[C@]43C)[C@H]12 [Asiaticoside],99.2
2,O=C1N=C(N2CCOCC2)CN1c1ccc(Cl)cc1,111
3,Cc1ncc(COP(=O)(O)O)c(C=O)c1O [Pyridoxal phosphate],106
4,COc1c(N2C[C@@H]3CCCN[C@@H]3C2)c(F)cc2c(=O)c(C(=O)O)cn(C3CC3)c12 [Moxifloxacin],99.8
5,C=CC(=O)Nc1cccc(Nc2nc(Nc3ccc(OCCOC)cc3)ncc2F)c1,60.4
6,COC(=O)N[C@H](C(=O)N1CCC[C@H]1c1ncc(-c2ccc(-c3ccc(-c4cnc([C@@H]5CCCN5C(=O)[C@@H](NC(=O)OC)C(C)C)[nH]4)cc3)cc2)[nH]1)C(C)C [Daclatasvir Digydrochloride],73.5
7,Cc1coc2c1C(=O)C(=O)c1c-2ccc2c(C)cccc12 [Tanshinone I],63.4
8,CC(C)=CCCC(C)=CCCC(C)=CCCC(C)=CCC1=C(C)C(=O)c2ccccc2C1=O [Vitamin K2],92.6
9,C=CC(=O)N1CCC(Oc2cc3c(Nc4ccc(Cl)c(Cl)c4F)ncnc3cc2OC)CC1 [Poziotinib (HM781-36B)],72.6
10,OCC(O)C(O)C(O)C(O)CO (stereo not given) [Allitol],101
11,CCCCC[C@](C)(O)/C=C/[C@@H]1[C@@H](C/C=C\CCCC(=O)O)[C@@H](O)C[C@H]1O [Carboprost],91.1
12,Cc1cc(C)nc(NS(=O)(=O)c2ccc(NC(=S)NC(=O)COc3ccc(Br)cc3Cl)cc2)n1,90.7
13,Cc1nc2cc(F)c(F)cc2n1-c1cncc(Nc2ccc(C(F)(F)F)cc2)n1,6.32
14,NC(=O)N/N=C/c1ccc([N+](=O)[O-])o1 [Nitrofurazone (Nitrofural)],100
15,COc1ccc2cc([C@H](C)C(=O)O)ccc2c1 [Naproxen Sodium],97.2
16,C[C@H]1O[C@@H](n2cc(F)c(=O)[nH]c2=O)[C@H](O)[C@@H]1O [Doxifluridine],104
17,Clc1cccc(Cl)c1NC1=NCCN1 [Clonidine hydrochloride (Catapres)],113
18,Cc1ccc(-c2nn(C(C)(C)C)c3ncnc(N)c23)cc1,102
19,CC(=O)OCCc1ccc(O)c(O)c1 [Hydroxytyrosol Acetate],98.6
20,CCCCCCCC(=O)N[C@H](CN1CCCC1)[C@H](O)c1ccc2c(c1)OCCO2 [Eliglustat (Tartrate)],89.7
